Test results as given in PubChem BioAssay (NCI).
Values joined by “and” are separate entries in the source; they are usually repeats but may differ in a detail not shown here. Identical values can stand only once. Compounds without any hit were thinned out: in the full panel of roughly 83,000, 20% have a hit.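 The test compound was applied at a single concentration to cells in 96-well plates for 48 hours, and percent growth was recorded.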 Active and inactive are the calls of the source. The calls were made as follows: active = growth percent below 10; inactive = the rest.

Key:
Test in all cases: NCI-60 one-dose screen, 48 h (100 = growth as untreated, 0 = no growth, -100 = all killed)
Conditions in all cases: 10 µM unless noted
NCI-H23 lung = tested on: NCI-H23 lung
NCI-H226 lung = tested on: NCI-H226 lung
HOP-62 NSCLC = tested on: HOP-62 NSCLC
NCI-H460 lung = tested on: NCI-H460 lung
HOP-92 NSCLC = tested on: HOP-92 NSCLC
NCI-H522 lung = tested on: NCI-H522 lung
A549/ATCC NSCLC = tested on: A549/ATCC NSCLC
786-0 renal = tested on: 786-0 renal
COLO 205 colon = tested on: COLO 205 colon
NCI-H322M lung = tested on: NCI-H322M lung

SMILES	growth (NCI-H23 lung)	growth (NCI-H226 lung)	growth (HOP-62 NSCLC)	growth (NCI-H460 lung)	growth (HOP-92 NSCLC)	growth (NCI-H522 lung)	growth (A549/ATCC NSCLC)	growth (786-0 renal)	growth (COLO 205 colon)	growth (NCI-H322M lung)
Nc1ccccc1SC1CC(=O)N(c2ccc(I)cc2)C1=O (configuration not stated)	89.8% (inactive)	102% (inactive)	80.5% (inactive)	92.6% (inactive)	100% (inactive)	77.4% (inactive)	87.1% (inactive)	105% (inactive)	95.3% (inactive)	
COc1ccc(/C=C/C(=O)O)cc1OC	108% (inactive) and 98.7% (inactive)	102% (inactive) and 107% (inactive)	104% (inactive) and 105% (inactive)	103% (inactive)	89% (inactive) and 97.1% (inactive)	102% (inactive) and 84% (inactive)	99.7% (inactive) and 104% (inactive)	102% (inactive) and 105% (inactive)	104% (inactive) and 115% (inactive)	
Nc1ccccc1SC(CC(=O)c1ccccc1)c1cccc([N+](=O)[O-])c1 (configuration not stated)	87.1% (inactive) and 90.4% (inactive)		95.3% (inactive) and 95.4% (inactive)	105% (inactive) and 100% (inactive)	95.9% (inactive)	84.4% (inactive) and 73.3% (inactive)	95.1% (inactive) and 78.7% (inactive)	113% (inactive) and 91.8% (inactive)	102% (inactive) and 109% (inactive)	113% (inactive) and 96.1% (inactive)
CC(C)(C)OC(=O)c1ccc(NCc2cc(O)ccc2O)cc1	59.5% (inactive)	9.37% (active)	45.1% (inactive)	53.4% (inactive)	17.5% (inactive)	-78.4% (active)		-72.7% (active)	10.8% (inactive)	
Nc1[nH][nH]c(=O)c1N=Nc1ccccc1	98.7% (inactive) and 99% (inactive)	106% (inactive) and 91.8% (inactive)	104% (inactive) and 105% (inactive)	99.8% (inactive) and 117% (inactive)	101% (inactive)	88.9% (inactive) and 79.1% (inactive)	103% (inactive) and 110% (inactive)	113% (inactive) and 109% (inactive)	107% (inactive) and 112% (inactive)	
NCCCCCC(=O)O	97.6% (inactive) and 104% (inactive) and 92.2% (inactive)	101% (inactive) [middle of 4 runs]	99.7% (inactive) and 105% (inactive) and 97.7% (inactive)		97.2% (inactive) and 90.1% (inactive)	100% (inactive) [middle of 4 runs]	94.1% (inactive) and 100% (inactive) and 99.7% (inactive)	107% (inactive) [middle of 4 runs]	114% (inactive) and 104% (inactive) and 95.2% (inactive)	
CN1C2C=CC(=O)C1C1C(=O)N(c3ccccc3)C(=O)C12 (configuration not stated)	96.7% (inactive)	105% (inactive)	91.2% (inactive)	80.6% (inactive)	32.3% (inactive)	-8.8% (active)	106% (inactive)	93.5% (inactive)	99.9% (inactive)	
O=C(OCc1ccccc1)c1ccccc1	107% (inactive) and 90.2% (inactive)	97.9% (inactive) and 93.9% (inactive)	94.9% (inactive) and 90.5% (inactive)	109% (inactive) and 108% (inactive)	89.6% (inactive)	111% (inactive) and 79.6% (inactive)	95.3% (inactive) and 86.6% (inactive)	95.1% (inactive) and 96.5% (inactive)	101% (inactive)	
CC(=O)C[n+]1ccccc1Sc1ccc(Cl)cc1	100% (inactive)	91.1% (inactive)	107% (inactive)	77% (inactive)	98.8% (inactive)	108% (inactive)	84.6% (inactive)	82.6% (inactive)	109% (inactive)	
N#CC(=S)Nc1ccc(Cl)c(Cl)c1	3.93% (active)	9.29% (active)	24.3% (inactive)	9.12% (active)	-15.6% (active)	-14% (active)	15.6% (inactive)	14.2% (inactive)	-22% (active)	
Cc1cc(-c2ccc(N=Nc3c(C)nn(-c4ccc(S(=O)(=O)O)cc4)c3O)c(C)c2)ccc1N=Nc1ccc(O)c(C(=O)O)c1	99.1% (inactive)	82.2% (inactive)	87.7% (inactive)	109% (inactive)	109% (inactive)	87.9% (inactive)	104% (inactive)	103% (inactive)	94% (inactive)	
CC(=O)Nc1cscc1NC(C)=O	103% (inactive)	96.8% (inactive)	98.2% (inactive)	101% (inactive)	112% (inactive)	91.3% (inactive)	104% (inactive)	101% (inactive)	100% (inactive)	
CC1=CC(=O)C=CC1=Nc1ccc(N(C)C)cc1	87% (inactive) and -21.1% (active)	95.6% (inactive) and 70.4% (inactive)	92.4% (inactive) and 72% (inactive)	103% (inactive) and 70.1% (inactive)	81.2% (inactive) and 7.79% (active)	29.9% (inactive)	101% (inactive) and 58.7% (inactive)	95.2% (inactive) and 76% (inactive)	71.1% (inactive) and -30.2% (active)	
Nc1ccc(O)c(C(=O)O)c1	92.7% (inactive) and 105% (inactive) and 94.2% (inactive)	95.4% (inactive) and 92.4% (inactive) and 116% (inactive)	92.5% (inactive) and 103% (inactive) and 90.9% (inactive)	103% (inactive) and 101% (inactive) and 116% (inactive)	104% (inactive) and 105% (inactive)	102% (inactive) and 101% (inactive)	105% (inactive) and 97% (inactive)	98.9% (inactive) and 101% (inactive) and 94.7% (inactive)	107% (inactive) and 134% (inactive)	
Nc1c(Cl)cc2c(c1Br)C(=O)c1ccccc1C2=O	88.2% (inactive)	99.5% (inactive)	101% (inactive)	110% (inactive)	125% (inactive)	91.7% (inactive)	98.1% (inactive)	105% (inactive)	104% (inactive)	
CC(=O)c1cccc(OC(=O)c2ccccc2)c1	101% (inactive)	101% (inactive)	104% (inactive)	107% (inactive)	82.9% (inactive)	84.7% (inactive)	99% (inactive)	102% (inactive)	107% (inactive)	
CCN(CC)CCO/N=C1\CC(c2ccc(OC)c(OC)c2)Oc2ccccc21 (configuration not stated)	96.2% (inactive)	84.7% (inactive)	104% (inactive)	104% (inactive)	79.6% (inactive)	88.2% (inactive)	97% (inactive)	81.1% (inactive)	97.5% (inactive)	
O=S(=O)(O)c1ccc2cc(O)ccc2c1	98.3% (inactive)	98% (inactive)	99.7% (inactive)	102% (inactive)	88.8% (inactive)	90% (inactive)	111% (inactive)	104% (inactive)	103% (inactive)	
CC(=O)Nc1ccc(OC(C)=O)cc1	12% (inactive) and 103% (inactive)	5.48% (active) and 98.2% (inactive)	8.93% (active) and 111% (inactive)	2.3% (active) and 98.6% (inactive)	102% (inactive)	-31.9% (active) and 105% (inactive)	6.06% (active) and 102% (inactive)	11.4% (inactive) and 99.9% (inactive)	-81.3% (active) and 108% (inactive)	
COC(=O)c1cc(C(=O)OC)cc([N+](=O)[O-])c1	105% (inactive)	108% (inactive)	94.8% (inactive)	113% (inactive)	105% (inactive)	90.6% (inactive)	87.7% (inactive)	92.9% (inactive)	101% (inactive)	
O=[N+]([O-])c1cccc2ccc(N/N=C/c3ccccc3O)nc12	72.4% (inactive) and 98.3% (inactive)	83.4% (inactive) and 99.5% (inactive)	85% (inactive) and 97.9% (inactive)	91.9% (inactive) and 98.4% (inactive)	67.7% (inactive) and 77.7% (inactive)	78.6% (inactive) and 89.2% (inactive)	97.3% (inactive) and 90.9% (inactive)	102% (inactive) and 85.9% (inactive)	68.1% (inactive) and 111% (inactive)	
